GLS inh = qHTS for Inhibitors of Glutaminase (GLS); GLS enzymatic activity, qHTS titration; hit rate 0.21% among 410,000; Glutaminase kidney isoform, mitochondrial (Homo sapiens), O94925; Potency, µM (top dose mostly 45.5 µM), hits mostly inhibitors; AID 624170, 2012
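hKGA in 45 mM KH2PO4 pH 8.2, 0.02% Tween-20 with pin-transferred compounds; 1 mM L-glutamine (stock) plus glutamate oxidase/HRP/Amplex Red coupling added. Fluorescence read initially and after 30 min at RT.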
HP1b chromo inh = HTS for Inhibitors of HP1-beta Chromodomain Interactions with Methylated Histone Tails; AID 540317, 2011; Potency, µM (top dose mostly 114 µM), most hits filed as inhibitors; AlphaScreen HP1-beta / biotin-H3K9me3 peptide binding; hit rate 0.56% among 390,000; further: nearly all actives have a fitted effect of over 70% in size
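Compound inhibition of the preformed complex between 50 nM HP1-beta and 50 nM biotinylated H3K9me3 peptide was read by AlphaScreen. Buffer was PBS pH 7.4 with 0.01% Tween-20. Incubations ran 30 min at room temperature, with 10 ug/mL donor/acceptor beads.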
G9a inh = qHTS Assay for Inhibitors of Histone Lysine Methyltransferase G9a; Potency, µM (series often up to 102 µM), actives largely listed as inhibitors; hit rate 8.8% among 350,000; G9a H3K9 monomethylation, AlphaScreen, 2 h; Histone-lysine N-methyltransferase EHMT2 (Homo sapiens), Q96KQ7; further: nearly all actives have a fitted effect of over 75% in size
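Step 1: enzyme (final 20 nM) with compound, 15 min RT. Step 2: substrate peptide 500 nM and SAM 20 uM, 2 h RT. Step 3: anti-H3K9me1 antibody and AlphaScreen beads, 10 min, then plate read.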
JMJD2A Tudor inh = qHTS Assay for Inhibitors of JMJD2A-Tudor Domain; Potency, µM (series often up to 114 µM), usual class: inhibitors; AID 504339, 2011; hit rate 4.4% among 390,000; Lysine-specific demethylase 4A (Homo sapiens), O75164; AlphaScreen JMJD2A-Tudor / H3K4me3 peptide binding; further: nearly all actives have a fitted effect of over 50% in size
Target sequence (O75164 whole entry, looked up, the tested form may be a part): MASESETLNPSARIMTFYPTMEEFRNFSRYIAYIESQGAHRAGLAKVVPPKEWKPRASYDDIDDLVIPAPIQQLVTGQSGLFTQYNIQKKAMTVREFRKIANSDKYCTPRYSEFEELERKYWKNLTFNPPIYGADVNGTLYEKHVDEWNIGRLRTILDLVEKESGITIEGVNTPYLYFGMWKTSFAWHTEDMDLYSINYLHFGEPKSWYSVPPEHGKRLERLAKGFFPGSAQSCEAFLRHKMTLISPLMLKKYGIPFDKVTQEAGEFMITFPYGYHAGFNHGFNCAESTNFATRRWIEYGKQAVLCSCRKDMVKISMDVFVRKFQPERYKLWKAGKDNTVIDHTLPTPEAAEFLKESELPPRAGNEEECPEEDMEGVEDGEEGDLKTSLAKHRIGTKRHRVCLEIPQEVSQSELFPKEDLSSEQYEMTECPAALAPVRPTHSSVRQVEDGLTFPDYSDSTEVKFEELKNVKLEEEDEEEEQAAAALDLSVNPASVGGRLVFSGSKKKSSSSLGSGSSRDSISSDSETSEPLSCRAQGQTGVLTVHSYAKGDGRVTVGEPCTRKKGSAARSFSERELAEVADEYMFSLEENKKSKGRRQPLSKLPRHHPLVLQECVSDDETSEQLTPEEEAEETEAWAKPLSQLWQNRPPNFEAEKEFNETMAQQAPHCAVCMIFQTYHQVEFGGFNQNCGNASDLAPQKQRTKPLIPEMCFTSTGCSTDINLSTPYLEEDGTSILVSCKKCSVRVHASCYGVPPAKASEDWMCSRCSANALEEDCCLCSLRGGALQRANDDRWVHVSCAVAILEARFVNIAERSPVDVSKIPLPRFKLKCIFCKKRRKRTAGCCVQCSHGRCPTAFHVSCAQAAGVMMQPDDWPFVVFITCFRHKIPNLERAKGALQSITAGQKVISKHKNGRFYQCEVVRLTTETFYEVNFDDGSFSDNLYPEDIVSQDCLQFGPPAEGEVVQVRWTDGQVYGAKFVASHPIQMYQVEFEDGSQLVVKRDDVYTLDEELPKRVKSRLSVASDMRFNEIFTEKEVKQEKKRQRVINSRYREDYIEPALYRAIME
BAZ2B block = qHTS Assay for Inhibitors of BAZ2B. Potency, µM (top dose mostly 114 µM), actives largely listed as inhibitors. AlphaScreen BAZ2B-H3K14Ac peptide displacement. Bromodomain adjacent to zinc finger domain protein 2B (Homo sapiens), Q9UIF8. AID 504333, 2011. hit rate 4.4% among 360,000; further: nearly all actives have a fitted effect of over 60% in size
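Protein-peptide AlphaScreen: BAZ2B 50 nM, b-H3K14Ac 50 nM, 1x PBS pH 7.4 + 0.01% Tween-20. Preincubation 30 min RT; cpd 30 min RT (top 110 uM); beads 20 min RT, light-protected.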
Hits are given with their value; ! = a repeat was not active; [ ] = dose if it differs, or a comment. A selection: hits, their analogues and other compounds. The true share with any hit is near 10%. The call rests on the fitted dose curve; in most records, active means well fitted curve in the direction sought with a large enough effect; inconclusive means small, poorly fitted or top-dose-only effect, or another doubt; inactive means no such curve, though single readings can be large; an effect the other way counts as inactive or inconclusive.

Results for C[C@H](CO)N1C[C@H](C)[C@@H](CN(C)S(=O)(=O)c2cn(C)cn2)Oc2c(NS(=O)(=O)c3cccs3)cccc2C1=O ?
GLS inh: inactive; HP1b chromo inh: inactive; JMJD2A Tudor inh: inactive

How did COc1ccc(Cn2nnc3c(=O)[nH]c(C(=O)NCCc4ccc(F)cc4)nc32)cc1OC do in these assays?
GLS inh: inactive; HP1b chromo inh: inactive; G9a inh: inactive; JMJD2A Tudor inh: 79.4µM; BAZ2B block: inactive

How did O=C(NC1CCCCC1)c1cccc(NC(=O)c2ccccc2Cl)c1 do in these assays?
GLS inh: inactive

How did C[C@H]1c2cccc(O)c2C(O)=C2C(=O)[C@]3(O)C(O)=C(C(N)=O)C(=O)[C@@H](N(C)C)C3[C@@H](O)C21 (stereo partly specified) do in these assays?
GLS inh: inactive; HP1b chromo inh: inactive; G9a inh: 10µM; JMJD2A Tudor inh: 22.4µM; BAZ2B block: 10µM

What do the screens show for `CCOC(=O)c1c(NC(C)=O)c2c3c(sc2n1Cc1ccc(Cl)cc1)CCCC3`?
GLS inh: inactive; HP1b chromo inh: inactive; G9a inh: inactive; JMJD2A Tudor inh: inactive; BAZ2B block: inactive

Results for CCOC(=O)[C@]12CCCC=C1N(Cc1ccco1)C(=O)[C@H](CC(=O)NCCC(C)C)C2 ?
GLS inh: inactive

What do the screens show for `Cc1cccc(C(=O)N/C(=C\c2ccco2)C(=O)N2CCCCCC2)c1`?
GLS inh: inactive; HP1b chromo inh: inactive; G9a inh: inconclusive; JMJD2A Tudor inh: inactive; BAZ2B block: inactive

How did CCOC(=O)c1c(NC(=O)c2cc(-c3ccc(OC)c(OC)c3)on2)sc2c1CCCC2 do in these assays?
GLS inh: inactive; HP1b chromo inh: inactive; G9a inh: 4µM; JMJD2A Tudor inh: inactive; BAZ2B block: inactive

How did O=C(NCCCn1ccnc1)/C(=C/c1ccc(F)cc1)NC(=O)c1ccccc1 do in these assays?
GLS inh: inactive; HP1b chromo inh: inactive; G9a inh: inactive; JMJD2A Tudor inh: inactive; BAZ2B block: 70.8µM

Results for CN(CC1COc2ccccc2O1)C(=O)c1ccc(Cl)c(S(=O)(=O)N2CCCCCC2)c1 (stereo unspecified) ?
GLS inh: inactive; HP1b chromo inh: inactive; G9a inh: inactive; JMJD2A Tudor inh: inactive; BAZ2B block: inactive

Results for Nc1nc(C2C(=O)CCCC2=O)cs1 ?
GLS inh: inactive; HP1b chromo inh: inactive; G9a inh: inactive[12.7 µM]; JMJD2A Tudor inh: 10µM; BAZ2B block: 44.7µM

What do the screens show for `O=C(NNS(=O)(=O)c1ccccc1)c1cccc(F)c1`?
GLS inh: inactive; HP1b chromo inh: inactive; G9a inh: inactive[0.501 µM]; JMJD2A Tudor inh: inactive; BAZ2B block: 56µM

How did CNc1ncnc2c1ncn2[C@H]1C[C@H](OP(=O)(O)O)[C@@H](COP(=O)(O)O)O1 do in these assays?
G9a inh: 20µM!

What do the screens show for `N#Cc1ccccc1NCc1ccccc1`?
GLS inh: inactive; HP1b chromo inh: inactive; G9a inh: inactive; JMJD2A Tudor inh: inactive; BAZ2B block: inactive

What do the screens show for `CS(=O)(=O)Nc1cccc(-c2ccc3ncnc(N4CCNCC4)c3c2)c1`?
G9a inh: inactive[0.501 µM]

What do the screens show for `Fc1ccc(COc2ccc(Br)cc2CNCC2CCCO2)cc1` (stereo unspecified)?
GLS inh: inactive; HP1b chromo inh: inactive; G9a inh: 50µM; JMJD2A Tudor inh: inactive; BAZ2B block: inactive

What do the screens show for `CC1CCN(C2=C(NS(=O)(=O)c3ccc(Cl)cc3)C(=O)c3ccccc3C2=O)CC1`?
GLS inh: inactive; HP1b chromo inh: inconclusive; G9a inh: 5.6µM; JMJD2A Tudor inh: 45µM; BAZ2B block: 4.5µM

What do the screens show for `Cc1ccc(S(=O)(=O)NNC(=O)c2ccncc2)cc1`?
GLS inh: inactive; HP1b chromo inh: inactive; G9a inh: inactive; JMJD2A Tudor inh: 79µM; BAZ2B block: inactive

What do the screens show for `O=C1NC(c2cccc(OCc3ccccc3)c2)Nc2ccccc21` (stereo unspecified)?
GLS inh: inactive; HP1b chromo inh: inactive; JMJD2A Tudor inh: inactive

Results for COc1ccc(-c2ccc(SCC(=O)NCc3ccco3)nn2)cc1OC ?
GLS inh: inactive; HP1b chromo inh: inactive; G9a inh: inactive; JMJD2A Tudor inh: inconclusive; BAZ2B block: inactive

How did COc1ccccc1NC(=O)Cc1nnc(SCC(=O)Nc2ccccc2F)n1C do in these assays?
GLS inh: inactive; HP1b chromo inh: inactive; G9a inh: inactive; JMJD2A Tudor inh: 11.2µM; BAZ2B block: inactive

What do the screens show for `CCC(C)NCCOCCOc1ccc(Cl)c2ccccc12` (stereo unspecified)?
GLS inh: inactive; HP1b chromo inh: inactive; G9a inh: 12.6µM; JMJD2A Tudor inh: inactive; BAZ2B block: inconclusive

Results for Cn1c(NCCCCO)nc2c1c(=O)n(Cc1ccc(Cl)cc1)c(=O)n2C ?
GLS inh: 12.6µM; HP1b chromo inh: inactive; G9a inh: inactive; JMJD2A Tudor inh: inactive; BAZ2B block: inactive

What do the screens show for `CC(C)(C)NC(=O)Nc1ccc(F)c(Cl)c1`?
GLS inh: inactive; HP1b chromo inh: inactive; G9a inh: inactive; JMJD2A Tudor inh: inactive; BAZ2B block: inactive

What do the screens show for `CCNC(=O)c1nn(-c2ccccc2C)nc1CO`?
GLS inh: inactive; HP1b chromo inh: inactive; G9a inh: inactive; JMJD2A Tudor inh: inactive; BAZ2B block: inactive

What do the screens show for `CCOc1ccccc1NS(=O)(=O)c1cccc2nsnc12`?
GLS inh: inactive; HP1b chromo inh: inactive; G9a inh: inconclusive; JMJD2A Tudor inh: inactive; BAZ2B block: inactive

What do the screens show for `CCCN1CNc2c(c(=O)[nH]c(=S)n2CCc2ccc(C)c(C)c2)C1`?
HP1b chromo inh: inactive; JMJD2A Tudor inh: inactive

Results for Cc1ccc(-c2n[nH]c(=S)n2/N=C/c2ccc(C(=O)O)cc2)cc1 ?
GLS inh: inactive; HP1b chromo inh: inactive; G9a inh: 3.2µM; JMJD2A Tudor inh: 3.2µM; BAZ2B block: inactive

Results for CCOC(=O)c1c(NC(=O)c2ccc(C)c(C)c2)sc2c1CCCCC2 ?
GLS inh: inactive; HP1b chromo inh: inactive; G9a inh: inactive; JMJD2A Tudor inh: inactive; BAZ2B block: inactive

What do the screens show for `O=[N+]([O-])c1ccc(CSc2nc3ccccc3[nH]2)cc1`?
GLS inh: inactive; HP1b chromo inh: inactive; G9a inh: 28µM; JMJD2A Tudor inh: inactive; BAZ2B block: inactive

Results for COc1cc2c(cc1[N+](=O)[O-])-c1ccccc1C2 ?
GLS inh: inactive; HP1b chromo inh: inactive; JMJD2A Tudor inh: inactive
